Measurements taken from PubChem BioAssay AID2535 (National Center for Advancing Translational Sciences (NCATS), 2010).
Activity calls are given as the source filed them. The call rests on the fitted dose curve; in most records, active means well fitted curve in the direction sought with a large enough effect; inconclusive means small, poorly fitted or top-dose-only effect, or effect the other way, or another doubt; inactive means no such curve, though single readings can be large or run the other way.

Molecular target: Pyruvate kinase PKLR (Homo sapiens) (UniProt P30613)
Sequence (P30613 whole entry, looked up): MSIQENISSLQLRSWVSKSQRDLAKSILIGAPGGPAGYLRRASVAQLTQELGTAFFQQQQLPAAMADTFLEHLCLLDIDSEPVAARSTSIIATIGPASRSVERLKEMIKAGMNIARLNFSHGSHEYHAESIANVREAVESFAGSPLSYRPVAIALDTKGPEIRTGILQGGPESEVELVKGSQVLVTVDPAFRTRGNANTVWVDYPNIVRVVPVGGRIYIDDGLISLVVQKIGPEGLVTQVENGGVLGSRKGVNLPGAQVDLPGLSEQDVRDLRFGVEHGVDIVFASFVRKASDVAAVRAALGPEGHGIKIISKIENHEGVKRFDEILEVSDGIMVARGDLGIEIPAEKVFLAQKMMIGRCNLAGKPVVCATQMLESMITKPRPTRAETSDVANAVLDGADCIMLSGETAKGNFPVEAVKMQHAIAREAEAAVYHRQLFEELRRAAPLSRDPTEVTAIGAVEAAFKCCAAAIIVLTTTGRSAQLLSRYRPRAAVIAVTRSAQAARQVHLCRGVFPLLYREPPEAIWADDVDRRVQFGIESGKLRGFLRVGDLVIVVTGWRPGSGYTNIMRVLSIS
Experiment: Secondary Concentration-Response Assay for Activators of Human Liver Pyruvate Kinase: for Probe SAR;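 further: 0% = uninhibited enzyme wells on each plate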
Settings: purified hPK-L, ATP production, Kinase-Glo luminescence; series mostly up to 58.3 µM; activity change, positive = activation: at the top concentration
Text: NIH Chemical Genomics Center [NCGC]
Matthew G. Vander Heiden, M.D., Ph.D. [Harvard Medical School, 77 Avenue Louis Pasteur, Boston, MA 02115]
Human pyruvate kinase liver (hPK-L) enzyme was supplied as a highly purified (>95% pure) preparation from Harvard Medical School and assayed for its ability to generate ATP from ADP using phosphoenolpyruvate (PEP) as a substrate. ATP generation was detected in a coupled reaction by luciferase-mediated luminescence, an ATP-dependent process. Pyruvate kinase substrates, PEP and ADP, were present in the assay at Km and approximately 10-fold below Km respectively. The enzyme was assayed at an intermediate level of activity to screen for both inhibitors and activators.
NCGC Assay Protocol Summary for L-isoform:
Three uL of substrate mix (at r.t.) in assay buffer (50 mM Imidazole pH7.2, 50 mM KCl, 7 mM MgCl2, 0.01% Tween 20, 0.05% BSA) was dispensed into white solid bottom 1,536 well microtiter plates so that the final concentrations of substrates in the assay were 0.1 mM ADP and 0.5 mM PEP. 23 nL of compound were delivered by a pin tool and 1 uL of enzyme mix (final concentration of 0.1 nM) in assay buffer (4 degree Celsius) was added. Plates were incubated at room temperature for 1 hour. Two uL of detection mix (Kinase-Glo, Promega; at 4 degree Celsius protected from light) was added and luminescence read by a ViewLux (Perkin Elmer) at 1 second exposure/plate. Data were normalized to the uninhibited (row 31). Additionally, a no enzyme and 5-fold enzyme control was dispensed in row 32, split equally between the two conditions.

Activity change, positive = activation, inactive:
Cc1ccc2nc(-c3ccc(C)o3)c(NC3CCCC3)n2c1 7.09%
Cc1ccc(NC(=O)c2ccc3c(c2)CCC(=O)N3)cc1C 3.59%
N#Cc1ccc(NS(=O)(=O)c2ccc3c(c2)CCC(=O)N3)cc1 3.86%
O=C1c2ccccc2C(=O)N1c1ccccn1 2.49%
O=C1CCc2cc([S+](=O)([O-])NC3CCOCC3)ccc2N1 -3.54%
Cc1ccc(NS(=O)(=O)c2cccc(F)c2)cc1C 8.43%
Cc1ccn2c(NC3CCCCC3)c(-c3ccc(C)o3)nc2c1 -25.8%
Cc1ccc(Nc2c(-c3ccc(C)s3)nc3ccccn23)cc1 3.95%
CNc1cc2c(cc1S(=O)(=O)Nc1ccc(C)c(C)c1)CCC(=O)N2 -8.71%
O=C1CCc2cc(S(=O)(=O)Nc3ccc(F)cc3)ccc2N1 -0.305%
O=C1CCc2cc(S(=O)(=O)Nc3cccc(C(F)(F)F)c3)ccc2N1 -3.5%
Cc1ccc(Nc2c(-c3ccc(C)o3)nc3ccccn23)cc1 0.661%
Cc1ccc(NS(=O)(=O)c2cc3c(cc2Cl)CCC(=O)N3)cc1C 5.22%
COc1ccccc1N1C(=O)c2ccccc2C1=O 7.74%
CNc1cccc(S(=O)(=O)N2CCCN(S(=O)(=O)c3ccc4c(c3)OCCO4)CC2)c1 22.2%
O=C1c2ccccc2C(=O)N1c1ncccc1O 4.65%
O=C1CCc2cc(S(=O)(=O)Nc3ccccc3F)ccc2N1 -10.2%
Cc1ccc(-c2nc3ccccn3c2Nc2ccc(F)cc2)o1 2.86%
COc1ccc(OC2=NS(=O)(=O)c3ccccc32)cc1 -3.39%
Cc1ccc(NS(=O)(=O)c2ccc3ccccc3c2)cc1C 5.46%
COc1ccc(N2C(=O)c3ccccc3C2=O)cc1 -5.43%
CC(=O)N1c2ccc(S(=O)(=O)Nc3ccc(C)c(C)c3)cc2CC1C (stereo not given) 29.6%
Cc1ccc(NS(=O)(=O)c2ccc3c(c2)CC(=O)N3C)cc1C 17.1%
Cc1ccc(NS(=O)(=O)c2cc3c(cc2N2CCC2)NC(=O)CC3)cc1C -7.16%
Cc1ccc(NS(=O)(=O)c2ccc3c(c2)CCC(=O)N3)cc1Cl 8.73%
O=C1CCc2cc(S(=O)(=O)Nc3cccc(B(O)O)c3)ccc2N1 6.48%
O=C1CCc2cc([S+](=O)([O-])Nc3ccc(N[S+](=O)([O-])c4ccc5c(c4)CCC(=O)N5)cc3)ccc2N1 6.99%
Cc1cccc(OC2=NS(=O)(=O)c3ccccc32)c1 2.27%
COc1ccc(-c2nc3cccc(C)n3c2Nc2ccc(C)cc2)cc1 2.15%
Cc1ccc(NS(=O)(=O)c2cc3c(cc2F)NC(=O)CC3)cc1C 8.84%
O=S1(=O)N=C(Oc2ccccc2Cl)c2ccccc21 2.37%
O=C1CCc2cc(S(=O)(=O)Nc3cccnc3)ccc2N1 0.695%
COc1ccc(NS(=O)(=O)c2ccc3c(c2)CCC(=O)N3)cc1 4.38%
Cc1nc(-c2ccc(S(=O)(=O)Nc3ccc(C)c(C)c3)s2)cs1 4.91%
O=C1c2ccccc2C(=O)N1c1noc2ccccc12 -6.4%
COc1ccc(Nc2c(-c3ccc(C)o3)nc3ccccn23)cc1 2.05%
O=C1CCc2cc(Cl)c(S(=O)(=O)Nc3ccc(Cl)c(Cl)c3)cc2N1 9.66%
O=C1c2ccccc2C(=O)N1Cc1ccccn1 2.21%
Cc1ccc2nc(-c3ccc(C)o3)c(Nc3ccc(Cl)cc3)n2c1 -16.2%

outcome, inactive:
O=S(=O)(c1ccc2c(c1)OCCO2)N1CCN(S(=O)(=O)c2c(F)cccc2F)CC1
